S2 tox = Viability Counterscreen for Primary qHTS for Inhibitors of ATXN expression; S2 cells (HEK-293 line with an ATXN2-luciferase reporter) viability, CellTiter-Fluor protease fluorescence, 24 h; Potency, µM (doses to about 56.7 µM), usual class: cytotoxic; 400,000 compounds, 0.49% hits; AID 651635, 2014; also: nearly all actives have a fitted effect of over 40% in size
DT40 TDP1 CPT = qHTS for Inhibitors of human tyrosyl-DNA phosphodiesterase 1 (TDP1): qHTS in cells in presence of CPT; chicken DT40 Tdp1-/-;hTDP1 cells + 20 nM CPT, ATP luminescence, 48 h; Potency, µM (series often up to 46.2 µM), inactives show top-dose activity change, negative = growth inhibition, most hits filed as inhibitors; 420,000 compounds, 12% hits; also: % is scaled to controls: 0 for no effect and ±100 for the full control effect; nearly all actives have a fitted effect of over 55% in size
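Chicken DT40 Tdp1-/- cells complemented with human TDP1, 400 cells/well, exposed to compounds plus 20 nM camptothecin for at least 48 h at 37 C; viability read as ATP content by CellTiter-Glo luminescence.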
TGFb SMAD3 inh = qHTS for Inhibitors of TGF-b. HepG2 CAGA-GFP TGF-b/SMAD3 reporter, GFP fluorescence, 18 h; TGF-beta stimulated, 500 pg/mL final. Potency, µM (highest dose often 46.1 µM), for inactives: at the top dose activity, negative = inhibition, actives largely listed as inhibitors. 410,000 compounds, 1.2% hits. AID 588855, 2011; also: % is scaled to controls: 0 for no effect and ±100 for the full control effect; nearly all actives have a fitted effect of over 65% in size
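HEPG2 CAGA-GFP reporter cells (1000/well, DMEM with 1% FBS) received compounds, then recombinant TGF-beta at 500 pg/mL final for 18 hours at 37 degrees C. Per-cell GFP summed per well was normalised to unstimulated and stimulated DMSO controls before curve fitting.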
ATXN2 expr inh = Primary qHTS for Inhibitors of ATXN expression; HEK-293 ATXN2-luciferase reporter, luminescence, 24 h; Potency, µM (doses to about 57 µM), for the others: at the highest dose activity change, negative = inhibition, hits mostly inhibitors; 360,000 compounds, 0.72% hits; AID 1745845, 2022; also: % is scaled to controls: 0 for no effect and ±100 for the full control effect; nearly all actives have a fitted effect of over 55% in size
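qHTS (up to 57 uM final) was run with 24 h compound exposure of reporter cells at 37 °C. Each well was multiplexed: SteadyGlo luminescence measured ATXN2-luciferase expression after a fluorogenic Gly-Phe-AFC viability readout (25 uM final).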
TDP1 cell noCPT = qHTS for Inhibitors of human tyrosyl-DNA phosphodiesterase 1 (TDP1): qHTS in cells in absence of CPT; DT40 Tdp1-/- hTDP1 cells, no CPT, ATP luminescence, 48 h; Potency, µM (top dose mostly 46.2 µM), without a hit: top-dose activity change, negative = growth inhibition, actives largely listed as inhibitors; 420,000 compounds, 15% hits; AID 686978, 2013; also: % is scaled to controls: 0 for no effect and ±100 for the full control effect; nearly all actives have a fitted effect of over 55% in size
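Luminescent ATP content (CellTiter-Glo) served as the growth readout. Knockout chicken DT40 cells expressing human TDP1 were exposed to compounds without camptothecin for a minimum 48 hr at 37 °C.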
HepG2 tox = qHTS for Inhibitors of TGF-b: Cytotox Counterscreen | HepG2 CAGA-GFP viability, ATP luminescence, 18 h | Potency, µM (highest dose often 46.1 µM), for inactives: at the highest dose activity change, negative = cytotoxicity, hits mostly cytotoxic | 410,000 compounds, 0.76% hits
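CellTiter-Glo luminescence gave cytotoxicity after 18 hours at 37 degrees C. The cells were HepG2 CAGA-GFP in 1% FBS DMEM, stimulated with 500 pg/mL TGF-beta after compound addition. %Activity was normalised to no-cell wells (complete cell-killing) and DMSO (no toxicity), and curves were fitted and classified.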
Starred values were filed as active, the others as inactive; i = inactive; ? = inconclusive; nt = no result given; ! = not active in a repeat; [ ] = another dose, or the depositor's remark. Most compounds without a hit are left out; they make up all but 17% or so of the library. Calls follow the shape of the dose curve; as a rule, active = well fitted curve in the direction sought with a large enough effect; inconclusive = small, poorly fitted or top-dose-only effect, or another doubt; inactive = no such curve, though single readings can be large; an effect the other way counts as inactive or inconclusive. Potency is read from the fitted curve at half-maximal effect.

SMILES	S2 tox	DT40 TDP1 CPT	TGFb SMAD3 inh	ATXN2 expr inh	TDP1 cell noCPT	HepG2 tox
COCCNC(=O)C1Cc2c(-c3ccc(NC(C)=O)cc3)ccnc2O1 (stereo unspecified)	i	?	54.6%	12.1%	?	3.3%
Cn1c(C(=O)NCc2ccccc2F)cc2cc(S(=O)(=O)N3CCCCC3)ccc21	nt	?	0.0%	nt	?	-33.5%
O=C(CSc1n[nH]c(=O)[nH]c1=O)NC1CC1	i	-3.8%	-22.6%	nt	0.9%	4.0%
CC(C)CNc1nnnc2c1sc1nc(N3CCOCC3)c3c(c12)CCCC3	i	?	21.5%	-4.7%	?	37.9%
Cc1ccccc1Cn1c(SCc2ccc(C(=O)NC3CCCCC3)cc2)nc2ccncc21	i	23.1µM*	?	11.3%	?	-19.8%
N#C/C(=C\c1ccccc1[N+](=O)[O-])C(=O)NC1CCCCC1	i	?	-7.2%	-3.5%	14.6µM*	-2.3%
O=C(NCCCN1CCC(Cc2ccccc2)CC1)C1CCN(S(=O)(=O)N2CCC3(CC2)OCCO3)CC1	i	1.1%	0.7%	nt	-3.4%	3.4%
Cn1c(=O)c2c(nc(OCC3COC(C)(C)O3)n2Cc2ccccc2F)n(C)c1=O (stereo unspecified)	i	-26.6%	?	-3.2%	?	2.3%
CCOc1cccc2cc(C(=O)NCc3ccc(C)cc3)c(=N)oc12	i	?	1.2%	-6.3%	4.11µM*	0.0%
CCOC(=O)c1sc(NC(=O)c2cccnc2)c(C#N)c1C	i	8.7%	29.6%	4.1%	-1.1%	-3.8%
CCN1C/C(=C\c2cccc([N+](=O)[O-])c2)C(=O)/C(=C/c2cccc([N+](=O)[O-])c2)C1	4.47µM*	0.651µM*	?	3.55µM*	0.92µM*	-50.7%
O=C(c1ccc(CS(=O)Cc2ccccc2Cl)o1)N1CCN(c2ccccn2)CC1 (stereo unspecified)	i	?	?	-24.5%	16.4µM*	-19.7%
COc1ccc(N2CCN(CCCNC(=O)C(=O)c3c[nH]c4ccccc34)CC2)cc1	i	?	1.4%	-10.0%	?	-29.6%
CCOC(=O)c1cnc(-n2cc(C)cn2)nc1Nc1ccccc1OCC	i	10.3µM*	-11.8%	-26.7%	6.51µM*	5.0%
CCOC(=O)N1CCN(C(=O)/C=C/c2ccc(OC)c(OC)c2)CC1	i	2.9%	-1.1%	-6.2%	2.8%	11.3%
Cc1ccc(C)c(S(=O)(=O)NCc2ccncc2)c1	?	?	1.5%	-15.9%	20.6µM*	0.0%
Clc1ccc(-c2csc(N/N=C\c3cccnc3)n2)cc1	i	?	?	9.8%	14.6µM*	-34.9%
C/C(=N\NC(=O)c1ccc(-c2ccccc2)cc1)C1C(=O)c2ccccc2C1=O	?	20.6µM*	12.6µM*	?	20.6µM*	-89.3%
COc1cc2cc(CN(CCCN3CCOCC3)C(=O)Nc3ccc(F)cc3)c(=O)[nH]c2cc1OC	i	-29.0%	19.8%	nt	?	-15.0%
CCCS(=O)(=O)c1nc(S(=O)(=O)c2ccc(C)cc2)c(N2CCN(CCO)CC2)s1	nt	14.4%	3.4%	nt	-16.0%	-9.1%
CC[C@@H]1CC=C[C@H]2[C@H]1C(=O)N(Cc1ccccc1)[C@H]2c1ccc(OC)c(Cl)c1	i	18.4µM*	?	-7.3%	13µM*	-31.4%
Cc1c(Cl)cccc1NC(=O)Cn1nnc(C(=O)NCc2cccs2)c1N	i	5.17µM*	0.8%	-18.9%[11.3 µM]	1.64µM*	-3.6%
O=C1CC(c2cccc([N+](=O)[O-])c2)c2ccc3ccccc3c2N1 (stereo unspecified)	i	25.9µM*	?	-20.5%	?	-4.7%
CCOC(=O)c1c(NC(=O)CSc2nnc(-c3cccc(C)c3)n2CC)sc(C(C)=O)c1C	i	23.1µM*	?	-14.4%	23.1µM*	-65.2%
C(=C\c1ccccc1)/CSc1nnc(-c2ccccn2)n1Cc1ccco1	?	2.59µM*	?	-19.1%	2.91µM*	-6.1%
SMILES	S2 tox	DT40 TDP1 CPT	TGFb SMAD3 inh	ATXN2 expr inh	TDP1 cell noCPT	HepG2 tox
CCCNC(=O)C1(CC2CC(c3ccccc3)=NO2)CCN(C(=O)C2(C)CC2)CC1 (stereo unspecified)	i	-6.6%	-22.6%	12.6%	-2.4%	2.3%
Cc1noc2ncnc(N3CCCC3)c12	i	-21.1%	4.3%	-6.2%	1.5%	-1.3%
COc1cc(OC)c(NC(=O)c2ccc3nc(C(C)C)oc3c2)cc1Cl	nt	9.2µM*	-0.7%	nt	18.4µM*	-1.7%
CN1CCN(C(=O)c2cc3cc(F)ccc3[nH]2)CC1	i	?	18.1%	-5.4%	-16.7%	18.1%
COc1cc(OC)c2c(-c3cccc(-c4ccc(C(C)=O)cc4)c3)cc(=O)oc2c1	i	1.16µM*	?	2.1%	0.92µM*	2.4%
COc1cc(Nc2c3ccccc3nc3ccccc23)cc(OC)c1OC	17.8µM*	7.31µM*	?	?	5.17µM*	-76.3%
CN1CCN(C(=O)C(C(=O)c2ccc(F)cc2)n2ccccc2=O)CC1 (stereo unspecified)	i	-2.0%	-6.8%	201.4%	0.4%	-1.4%
CCCn1c(=O)c(C(=O)Nc2cccc(C)c2)c(O)c2ccccc21	?	?	0.7%	nt	?	-1.5%
O=C(COc1ccc(C(=O)c2ccccc2)cc1)NC1CCCCCC1	i	25.9µM*	?	-18.0%	16.4µM*	4.8%
O=C(CSc1nnc(-c2ccccc2F)n1C1CCCCC1)N1CCCC1	i	-24.0%	1.4%	1.4%	-23.4%	-9.6%
Cc1ccc(SCCc2ccc(C)nc2)cc1	i	-2.6%	-22.6%	30.2%	-20.7%	3.9%
Cc1ccc(NC(=O)CSc2ncnc3ccccc23)cc1S(=O)(=O)N1CCCCCC1	i	25.9µM*	?	4.3%	?	-24.9%
CCOc1ccccc1N1CCN(C(=O)c2ccccc2OCc2c(C)noc2C)CC1	i	-20.9%	12.0%	nt	-23.0%	-13.8%
CC(C)c1onc(C(=O)N2CCCCCC2)c1[N+](=O)[O-]	i	-0.1%	-6.0%	0.7%	?	2.0%
